The text below walks through data of PubChem BioAssay AID489037 (National Center for Advancing Translational Sciences (NCATS), 2010).

Each structure is given as a SMILES string. “And” between values parts separate entries of the source, which are not always exact repeats. Equal values may be shown once. Results filed as inconclusive are left out. Values without a mark were called inactive. The source made the active and inactive calls. Calls follow the shape of the dose curve; as a rule, active = well fitted inhibition curve with a large enough effect; inconclusive = small, poorly fitted or top-dose-only effect, or effect the other way; inactive = no such curve, though single readings can be large or run the other way.

Sequence of Nuclear receptor ROR-gamma (Mus musculus) (P51450 whole entry, looked up, the tested form may be a part): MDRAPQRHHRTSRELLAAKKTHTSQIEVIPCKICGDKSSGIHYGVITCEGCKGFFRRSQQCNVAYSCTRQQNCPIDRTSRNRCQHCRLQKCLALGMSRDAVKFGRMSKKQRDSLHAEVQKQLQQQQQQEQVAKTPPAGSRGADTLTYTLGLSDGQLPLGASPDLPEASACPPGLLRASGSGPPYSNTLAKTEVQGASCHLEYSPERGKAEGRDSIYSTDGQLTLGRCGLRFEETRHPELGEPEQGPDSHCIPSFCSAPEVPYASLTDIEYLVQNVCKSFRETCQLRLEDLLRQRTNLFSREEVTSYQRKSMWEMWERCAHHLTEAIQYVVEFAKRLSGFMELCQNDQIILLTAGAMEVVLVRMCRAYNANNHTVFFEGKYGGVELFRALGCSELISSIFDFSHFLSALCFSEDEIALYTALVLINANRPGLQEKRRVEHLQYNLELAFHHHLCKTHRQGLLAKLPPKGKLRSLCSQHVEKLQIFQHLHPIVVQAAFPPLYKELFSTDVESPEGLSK

The target of this experiment is Nuclear receptor ROR-gamma (Mus musculus) (UniProt P51450). Briefly: Secondary confirmation assay for inhibitors of ROR gamma transcriptional activity. As to conditions: Drosophila S2 Gal4-RORgamma UAS-luciferase reporter, 20 h; series mostly up to 92.2 µM; activity change, negative = inhibition: at the top concentration. The gist of the method:
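Drosophila Schneider cells stably expressing Gal4-DBD/ROR gamma fusion (metallothionein promoter) with UAS-Photinus luciferase reporter. Compound preincubated 1 hr, then copper sulfate 700 uM final added; 20 hr at ambient temperature, luminescence read.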
On the technique in general: In a reporter assay the amount or activity of a reporter protein is the signal.
With `COc1cc(O)c(C(CC(=O)N2CCC(Cc3ccccc3)CC2)c2ccc(OC)c(OC)c2)c(OC)c1` (configuration not stated), the “activity change, negative = inhibition” value is 7.01%.

As to `Cc1ccc(-c2cn(-c3ccccc3)c3[n+]2CCCS3)cc1`, the Potency was 28.8 µM (active).

As for `COc1cc(OC)c(C(CC(=O)N2CC(C)CC(C)C2)c2ccc3c(c2)OCO3)c(OCC#N)c1` (configuration not stated), the Potency is 7.24 µM (active).

For `CCOC(=O)C1CCN(CC(=O)Nc2cc(C)nn2-c2nc3ccccc3s2)CC1`, the Potency was 5.75 µM (active).

For `COc1cc(O)c(C(CC(=O)N2CCCC(C)C2)c2ccccc2OC)c(OC)c1` (configuration not stated), the “activity change, negative = inhibition” value is 0.544%.

With `COc1cc(O)c(C(CC(=O)N2CCC(c3ccccc3)CC2)c2ccc3c(c2)OCO3)c(OC)c1` (configuration not stated), the Potency entry was “inactive”.

In the case of `COc1ccc(C(CC(=O)N2CCCC(C)C2)c2ccccc2)cc1` (configuration not stated), the “activity change, negative = inhibition” value is 23.9%.

For `O=C(/C=C/c1ccc(S(=O)(=O)N2CCOCC2)cc1)NC(=S)Nc1ccc(N2CCOCC2)cc1`, the Potency is 2.04 µM (active).

With `COc1ccc(C(CC(=O)N2CCCC(C)C2)c2c(O)cc(OC)cc2OC)cc1` (configuration not stated), the Potency is 2.29 µM (active).

For the compound `COc1cc(C)nc(-n2nc(C)cc2OC)n1`, the Potency was 3.23 µM (active).

Turning to `COc1ccccc1C(CC(=O)Nc1ccc(F)cc1)c1ccccc1` (configuration not stated), the “activity change, negative = inhibition” value is -21%.

For the compound `COc1cc(O)c(C(CC(=O)N2CCCC(CO)C2)c2ccc3c(c2)OCO3)c(OC)c1` (configuration not stated), the “activity change, negative = inhibition” value is -2.57%.

For the compound `COc1cc(O)c(C(CC(=O)N2CCCC(C#N)C2)c2ccc3c(c2)OCO3)c(OC)c1` (configuration not stated), the “activity change, negative = inhibition” value was -20.7%.

Consider `CC(C)(C)c1ccc(-c2noc(CCC(=O)Nc3cccnc3)n2)cc1`, for which the Potency was 0.257 µM (active).

On to `COc1cc(OC)c(C(CC(=O)N2CCCC(C)C2)c2ccc3c(c2)OCO3)c(OCc2ccccc2)c1` (configuration not stated), for which the Potency is 6.45 µM (active).

Turning to `CCC(=O)C1CCCN(C(=O)CC(c2ccc3c(c2)OCO3)c2c(O)cc(OC)cc2OC)C1` (configuration not stated), the “activity change, negative = inhibition” value was 2.25%.

On to `COc1cc(O)c(C(CC(=O)NCC2CCCCC2)c2ccc3c(c2)OCO3)c(OC)c1` (configuration not stated), for which the “activity change, negative = inhibition” value is -24.8%.

As to `Cc1ccc(C(=O)O/N=C/c2ccc(N(C)C)cc2)cc1`, the Potency is 32.3 µM (active).

As to `COc1cc(O)c(C(CC(=O)N2CCCC(C)C2)c2ccc3c(c2)OCO3)c(OC)c1` (configuration not stated), the Potency was 3.63 µM (active) and 3.23 µM (active).

As to `COc1cc(O)c(C(CC(=O)Nc2cccc3ccccc23)c2ccc3c(c2)OCO3)c(OC)c1` (configuration not stated), the “activity change, negative = inhibition” value was -23.2%.

In the case of `COc1cc(O)c(C(CC(=O)N2CC(C)OC(C)C2)c2ccc3c(c2)OCO3)c(OC)c1` (configuration not stated), the Potency is 1.29 µM (active).

Take `COc1cc(O)c(C(CC(=O)N(C)c2cccc(C)c2)c2ccc3c(c2)OCO3)c(OC)c1` (configuration not stated): the “activity change, negative = inhibition” value was -23.4%.

For `COc1ccc(C(=O)/C=C/c2ccc(OC)cc2OC)c(O)c1`, the Potency is 0.575 µM (active).

As for `Cc1ccc(C)c(/C=N/n2cc(-c3ccccc3)[nH]c2=S)c1`, the Potency was 0.575 µM (active).

Take `COc1cc(O)c(C(CC(=O)N2CC(C)CC(C)C2)c2ccc(N(C)C)cc2)c(OC)c1` (configuration not stated): the Potency is 2.88 µM (active).

Regarding `CC1CCCN(C(=O)CC(c2ccc3c(c2)OCO3)c2ccc(O)cc2O)C1` (configuration not stated), the “activity change, negative = inhibition” value is -7.31%.

As to `C#CCOc1cc(OC)cc(OC)c1C(CC(=O)N1CCCC(C)C1)c1ccc2c(c1)OCO2` (configuration not stated), the Potency is 9.11 µM (active).

Turning to `O=C(CCCN1C(=O)/C(=C/c2ccccc2Cl)SC1=S)Nc1cccnc1`, the Potency was 1.82 µM (active).

In the case of `COCOc1cc(OC)cc(OC)c1C(CC(=O)N1CC(C)CC(C)C1)c1ccc2c(c1)OCO2` (configuration not stated), the Potency is 4.07 µM (active).

Take `COc1ccc(-c2nnc(-c3ccc(N(C)C)cc3)o2)cc1`: the Potency is 1.29 µM (active).

As to `COc1ccc(OC)c(NC(=S)N(CCc2c(C)[nH]c3ccccc23)Cc2cccs2)c1`, the Potency was 12.9 µM (active).

For `CCN(CC)c1ccc(/C=N/n2c(-c3ccccc3Br)n[nH]c2=S)cc1`, the Potency is 1.62 µM (active).

Consider `COc1cc(O)c(C(CC(=O)N2CCCC(C)C2)c2ccc(C)cc2)c(OC)c1` (configuration not stated), for which the Potency was 10.2 µM (active).

With `Cc1cccc(-c2nc3cc(NC(=O)C4CCCO4)ccc3o2)c1` (configuration not stated), the Potency was 0.724 µM (active).

Regarding `COc1cc(O)c(C(CC(=O)N2CCCC(CN3CCCCC3)C2)c2ccc3c(c2)OCO3)c(OC)c1` (configuration not stated), the “activity change, negative = inhibition” value was -10.8%.

`COc1cc(O)c(C(CC(=O)N2CCOCC2)c2ccc3c(c2)OCO3)c(OC)c1` (configuration not stated): the “activity change, negative = inhibition” value was -21.1%.

`COc1cc(O)c(C(CC(=O)N2CCCCC2C)c2ccc3c(c2)OCO3)c(OC)c1` (configuration not stated): the Potency is 25.7 µM (active).
